Hits are enriched below; roughly 19% of the tested compounds scored in any of these assays.
HT1080 IDH1KD tx: HT-1080 IDH1 knockdown cell toxicity (counter line). 2% of 360,000 active. AID 686971. Potency, µM (top dose mostly 46.1 µM), hits mostly cytotoxic. HT-1080 IDH1 knockdown viability, ATP luminescence, 48 h
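CellTiter-Glo luminescence after 48 h compound exposure at 37 degrees C of IDH1-knockdown HT-1080 cells in 5% FBS RPMI. %Activity scaled between DMSO wells and cell-free media wells, with curves fitted and assigned curve classes.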
HT1080NT lethal: kills 2HG-producing HT-1080-NT fibrosarcoma cells; HT-1080-NT fibrosarcoma viability, CellTiter-Glo ATP luminescence, 48 h; Potency, µM (series often up to 46.1 µM), usual class: cytotoxic; 1.6% of 360,000 active;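 note: NT is the 2HG producing partner of a matched IDH1 knockdown line; nearly all actives have a fitted effect of over 55% in size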
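Viability by CellTiter-Glo luminescence after 48 h compound exposure at 37C of HT-1080-NT cells (750/well, RPMI, 5% FBS). % activity scaled between DMSO wells and medium-only wells, then curve-fitted and categorized by curve class.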
TDP1 cell CPT: DT40-hTDP1 cell growth loss with CPT | Potency, µM (titrated, usually from 46.2 µM), most hits filed as inhibitors | 12% of 420,000 active | chicken DT40 Tdp1-/-;hTDP1 cells + 20 nM CPT, ATP luminescence, 48 h | AID 686979; note: nearly all actives have a fitted effect of over 55% in size
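Cell growth measured by CellTiter-Glo luminescence after a minimum 48 h, 37 C compound exposure with 20 nM CPT in Tdp1-knockout DT40 cells stably expressing hTDP1, seeded 400/well; qHTS titration format.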
TDP1 cell noCPT: qHTS for Inhibitors of human tyrosyl-DNA phosphodiesterase 1 (TDP1): qHTS in cells in absence of CPT; AID 686978, 2013; DT40 Tdp1-/- hTDP1 cells, no CPT, ATP luminescence, 48 h; 15% of 420,000 active; Potency, µM (doses to about 46.2 µM), most hits filed as inhibitors; note: nearly all actives have a fitted effect of over 55% in size
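Growth of hTDP1-complemented DT40 Tdp1-knockout cells is measured by ATP luminescence after at least 48 hr compound exposure at 37 °C, with DMSO substituting for the 20 nM CPT used in the parallel screen.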
IL-1B inflam inh: inflammasome signaling inhibition, IL-1 beta readout. THP-1 LPS/ATP IL-1B secretion, AlphaLISA, 16 h; stronger effect = lower value. activity change, % at 57.5 µM. 4.7% of 360,000 active. AID 743279; in the data active = activity change below about -50%; inconclusive = mostly about -30% to -49%
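Secreted IL-1B measured by AlphaLISA bead assay after 16 h compound exposure of THP-1 cells; compounds (final up to 57.5 uM) added 1 h before LPS (250 ng/mL) and ATP (1.25 mM) stimulation; lower signal means less secretion.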
Hits are given with their value; – = inactive; ? = inconclusive; · = no result given; ! = repeats disagree; [ ] = another dose, or the depositor's remark. Unless noted, calls come from the whole dose curve; as a rule, active = well fitted curve in the direction sought with a large enough effect; inconclusive = small, poorly fitted or top-dose-only effect, or another doubt; inactive = no such curve, though single readings can be large; an effect the other way counts as inactive or inconclusive.

SMILES	HT1080 IDH1KD tx	HT1080NT lethal	TDP1 cell CPT	TDP1 cell noCPT	IL-1B inflam inh
O.O.O.O=C([O-])C(O)C(O)C(=O)[O-].O=C([O-])C(O)C(O)C(=O)[O-].[K+].[K+].[Sb].[Sb] (centres undefined)	·	·	–	–	·
CCOc1ccc2nc(N3CCC(C(=O)N4CCC5(CC4)OCCO5)CC3)sc2c1	–	–	?	?	–
N=C1c2ccccc2CN1c1ncccn1	–	–	–	–	–
CC(C)Cc1nc2cccnc2n1C1CCNCC1	·	·	–	–	·
COc1ccc(S(=O)(=O)N2Cc3ccccc3-n3nncc3C2)cc1	–	–	16µM	15µM	–
O=S(=O)(c1ccc(Cl)cc1)N1Cc2cc(Br)ccc2-n2nncc2C1	–	–	21µM	23µM	–
COc1cc2c(cc1OC)C(C(=O)N1CCC3(CC1)OCCO3)C(c1ccccc1F)N(C)C2=O (centres undefined)	–	–	–	–	–
Clc1ccc(CNCCc2ccc3c(c2)OCO3)cc1	–	–	–	–	-84.2
COC(=O)C1=C(c2ccc(S(C)(=O)=O)cc2)C[C@@H]2CC[C@H]1N2C(=O)NCc1ccc(F)cc1	–	–	–	–	–
N#Cc1cc2c(nc1SCC(=O)Nc1ccc(Cl)c(C(F)(F)F)c1)C1CCN2CC1	·	·	21µM	12µM	·
Cc1nc(-c2cccc(CN(C)C(=O)Oc3ccc([N+](=O)[O-])cc3)c2)no1	–	–	?	16µM	–
Cc1ccccc1CN1Cc2cnnn2-c2ccccc2C1C#N (centres undefined)	6.5µM	8.2µM	2.6µM	2.1µM	-102
COc1ccc(NC(=O)CCn2cc(C)c3ccccc32)cc1	–	–	–	?	–
O[C@H]1C[C@H](c2ccccc2)N(CC2CCCCC2)C[C@@H]1n1cc(-c2ccc(F)cc2)nn1	–	–	23µM	15µM	–
COC(=O)C1=C(c2ccc(OCc3ccccc3)cc2)C[C@@H]2CC[C@H]1N2C(=O)NCc1ccc2[nH]ccc2c1	–	–	?	?	–
CC1(C(O)(C#CCN2CCCCC2)c2ccccc2)CCCC1 (centres undefined)	–	–	?	?	–
Cc1cccn2c(=O)c3cc(C(=O)N4CCC5(CC4)OCCO5)n(C)c3nc12	13µM	16µM	1.2µM	1.3µM	–
O=Nc1c(O)c2ccccc2c2ccccc12	2.9µM	6.5µM	1.8µM	3.3µM	-76
CCCOP(=O)(OCCC)C1(Nc2ccc(C)cc2)CCCCC1	–	–	–	?	–
Fc1cccc(-c2ccc3c(c2)CNCc2cnnn2-3)c1	–	–	–	–	–
CN(C)C(=O)Oc1ccc([N+](=O)[O-])cc1	–	–	–	–	–
Cc1noc(C)c1CSCC(=O)Nc1ccc(C#N)c(Cl)c1	–	–	?	?	–
O=C(c1ccc(Cl)cc1)C1CCCN(Cc2cccc3ncccc23)C1 (centres undefined)	?	?	18µM	15µM	–
CCOc1ccc(-c2cc(C)[n+](CCO)c(-c3ccc(OCC)cc3)c2)cc1	?	?	1.5µM	0.65µM	-75
Clc1cccc(CNCCc2ccc3c(c2)OCO3)c1	–	–	?	?	-81.2
SMILES	HT1080 IDH1KD tx	HT1080NT lethal	TDP1 cell CPT	TDP1 cell noCPT	IL-1B inflam inh
O=C(c1ccc(Cl)cc1)C1CCCN(Cc2cccc3cccnc23)C1 (centres undefined)	?	–	23µM	16µM	-50
CC12C=CC(=O)C=C1CC(O)C1C2CCC2(C)C1CCC2(C)O (centres undefined)	–	–	–	–	–
CC(C)OP(=O)(OC(C)C)C(O)c1cccnc1 (centres undefined)	–	–	–	–	–
Cc1ccc(C(=O)Nc2ccc(Cl)cc2C(=O)c2ccccc2)cc1	–	–	–	–	–
CC(C(=O)c1c[nH]c2ccccc12)N1CCc2ccccc2C1 (centres undefined)	–	–	16µM	?	–
Cc1cccc(-n2nc(C)c(C(=O)N3CCN(c4ccccc4)CC3)c2-n2cccc2)c1	·	·	16µM	21µM	·
COc1cc2c(cc1OC)-c1c(O)c(OC)cc3c1[C@H](C2)N(C)CC3	·	·	?	24µM	·
COc1cc2c(cc1OC)-c1c(OC)c(OC)cc3c1C(C2)N(C)CC3 (centres undefined)	–	–	?	?	–
Cc1cc(C)[n+](C2C3CC4CC(C3)CC2C4)o1 (centres undefined)	–	–	–	20.6µM	–
COc1cc(C(=O)N2Cc3ccccc3-n3nncc3C2)cc(OC)c1OC	–	–	–	–	–
O=C(c1cccc2ccccc12)C1CCCN(C2CCC2)C1 (centres undefined)	–	–	–	?	–
O=S(=O)(c1cccc2ccccc12)N1Cc2ccccc2-n2nncc2C1	–	–	23µM	12µM	–
O=C(O)C(O)(c1ccc(Cl)cc1)C1(O)CCCC1 (centres undefined)	–	–	–	–	–
CCCCC/C(=N\O)c1c[nH]c2ccccc12	–	–	–	–	–
COc1ccc(CN2Cc3cc(-c4ccc(OC)cc4)ccc3-n3nncc3C2)cc1	?	?	21µM	18µM	–
CCOc1ccc(-c2cc(C)[n+](CCc3ccc(OC)c(OC)c3)c(-c3ccc(OCC)cc3)c2)cc1	16µM	21µM	0.82µM	1.2µM	-109
N#Cc1cc2c(nc1SCC(=O)Nc1ccc(C(F)(F)F)cc1)C1CCN2CC1	·	·	13µM	23µM	·
CCN(c1ccccc1)S(=O)(=O)c1ccc(C(=O)NC2CCCCC2)cc1	–	–	?	16µM	–
O=c1cccc2n1CC1CC2CN2CCCCC12 (centres undefined)	·	·	–	–	·
COCCCn1c(N)c(C(=O)NCCC(C)C)c2nc3ccccc3nc21	?	–	?	?	-52.6
COc1cc(C(=O)Nc2ccc(Br)cc2C(=O)c2ccccc2Cl)cc(OC)c1OC	–	–	?	23.1µM	–
CC1CCN(C(=O)Cn2c3ccccc3c3nc4n(c(=O)c32)CCCS4)CC1	–	–	23µM	?	–
COc1ccc(CC[n+]2cc(/N=C(\C)[O-])on2)cc1OC	–	–	–	–	–
CN1CC[C@@]2(CCCN(C(=O)c3ccco3)C2)C1	·	·	–	–	·

Screens from PubChem.
